Experimental data published in PubChem BioAssay.
Calls of active or inactive are those of the source.

What was measured:
[1] = binders of probe aFSTL3 on microarray, primary screen, stem cell growth factor project, biochemical, small-molecule microarray, fluorescence 635/667 (AID 1064); conditions: higher = more signal;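 also: measures binding of the biotinylated anti-FSTL3 antibody to printed compounds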
[2] = binders from COS7 lysate, DM2A8 probe, primary screen, torsin A project, cell lysate, small-molecule microarray, fluorescence 635/667 (AID 1065); conditions: higher = more signal, COS7 lysate expressing mutant human TOR1A
[3] = binders of probe aFGF2 on microarray, primary screen, stem cell growth factor project, biochemical, small-molecule microarray, fluorescence 635/667 (AID 1067); conditions: higher = more signal;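 also: measures binding of biotinylated aFGF2 protein to printed compounds on slides; z-score merges feature fluorescence and signal-to-noise across triplicate slides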
[4] = binders of probe aFGF10 on microarray, primary screen, stem cell growth factor project, biochemical, small-molecule microarray, fluorescence 635/667 (AID 1071); conditions: higher = more signal;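 also: score merges 667 nm spot intensity and signal to noise from triplicate slides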
[5] = target: Neurogenic locus notch homolog protein 2 (Homo sapiens) (UniProt Q04721); experiment: Notch2 binders on small-molecule microarrays, primary screen, biochemical, small-molecule microarray, 635 nm fluorescence, stem cell growth factors (AID 1073); conditions: Notch2 binding, higher = more signal
[6] = target: Pro-neuregulin-1, membrane-bound isoform (Homo sapiens) (UniProt Q02297); experiment: NRG1 binders on small-molecule microarrays, primary screen, psychiatric disease protein project, biochemical, small-molecule microarray, fluorescence 635/667 (AID 1075); conditions: NRG1 binding, 635 nm fluorescence, higher = more signal;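 also: score combines 667 nm spot fluorescence with signal to noise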
[7] = tested on: Neuregulin-1 EGF-like domain; experiment: binders of neuregulin-1 EGF-like domain, primary screen, biochemical, small-molecule microarray, 635 nm fluorescence (AID 1081); conditions: small-molecule microarray binding, higher = more signal;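 also: binding of the protein to compounds printed on small-molecule microarray slides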
[8] = FRG1 promoter luciferase signal modulators, primary screen, FRG1 inhibition for FSHD, cell-based, C2C12 myotubes, firefly/Renilla luciferase, luminescence (AID 1084); conditions: higher = more signal, called active from +8 up or from −8 down
[9] = binders of probe aFST on microarray, primary screen, stem cell growth factor project, biochemical, small-molecule microarray, fluorescence 635/667 (AID 1086); conditions: higher = more signal;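 also: score merges 667 nm fluorescence with signal-to-noise of each printed compound spot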
[10] = binders of probe aHhip on microarray, primary screen, stem cell growth factor project, biochemical, small-molecule microarray, fluorescence 635/667 (AID 1087); conditions: higher = more signal;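 also: score merges spot fluorescence at 667nm with spot signal to noise ratio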
[11] = tested on: PRMT1 (protein arginine N-methyltransferase 1); experiment: PRMT1 binders on small-molecule microarrays, primary screen, biochemical, small-molecule microarray, 635 nm fluorescence (AID 1088); conditions: small-molecule microarray binding, higher = more signal;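 also: binding of Prmt1 protein to compounds spotted on small-molecule microarray slides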
[12] = yeast growth modulation, basal conditions, primary screen, YJM789 clinical isolate, OD600, 24 h (AID 1089);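 also: growth of clinical yeast isolate S. cerevisiae YJM 789 seeded 1000 cells per well; test concentration not given here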; conditions: S. cerevisiae YJM789 growth, higher = more signal, called active from +8 up or from −8 down
[13] = fission yeast growth modulation, primary screen, strain 972, OD600, 24 h, no modulator (AID 1090);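 also: basal condition with compound alone and no growth modifier present; test concentration not given here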; conditions: S. pombe 972 growth, higher = more signal, called active from +8 up or from −8 down
[14] = S. cerevisiae growth modulation with rapamycin, primary screen, strain BY4716, OD600, 96 h (AID 1091); conditions: higher = more signal, called active from +8 up or from −8 down; also: test concentration not given here
[15] = target: Torsin-1A-interacting protein 2 (Homo sapiens) (UniProt Q8NFQ8); experiment: LULL1 binders on small-molecule microarray, primary screen, cell lysate, human LULL1 lysate, 635/667 nm fluorescence (AID 1092); conditions: hLULL1 lysate binding, 635 nm fluorescence, higher = more signal;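 also: probe is lysate of COS7 cells overexpressing human LULL1; score merges per-feature 667 nm fluorescence with signal-to-noise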
[16] = E. coli growth modulation, two-sided OD650, primary screen, E. coli filamentation project, strain DRC41, 24 h (AID 1093); conditions: OD650, 24 h, higher = more signal, called active from +8 up or from −8 down;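 also: MC1000 strain lacking acrAB efflux and sulA so SOS filamentation is blocked; test concentration not given here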
[17] = small-molecule microarray binders of probe aLefty2, primary screen, biochemical, biotinylated probe, 635/667 nm fluorescence (AID 1094); conditions: higher = more signal;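 also: score merges spot fluorescence near 667 nm with spot signal-to-noise ratio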
[18] = tested on: Noggin (protein binding on small-molecule microarray); experiment: Noggin binders on small-molecule microarray, primary screen, biochemical, 635/667 nm fluorescence (AID 1095); conditions: 635 nm fluorescence, higher = more signal;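 also: score merges 667 nm feature fluorescence with signal to noise over triplicate slides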
[19] = target: Neurogenic locus notch homolog protein 3 (Homo sapiens) (UniProt Q9UM47); experiment: NOTCH3 binders on small-molecule microarray, primary screen, biochemical, 635/667 nm fluorescence (AID 1096); conditions: NOTCH3 binding, 635 nm fluorescence, higher = more signal
[20] = small-molecule microarray binders of probe aEGFR, primary screen, biochemical, biotinylated probe, 635/667 nm fluorescence (AID 1097); conditions: higher = more signal;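 also: probe is a biotinylated anti-EGFR antibody binding compounds printed on slides; score combines fluorescence near 667 nm and signal to noise of each spot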

Chain of Neurogenic locus notch homolog protein 3 (Homo sapiens) (Q9UM47 whole entry, looked up): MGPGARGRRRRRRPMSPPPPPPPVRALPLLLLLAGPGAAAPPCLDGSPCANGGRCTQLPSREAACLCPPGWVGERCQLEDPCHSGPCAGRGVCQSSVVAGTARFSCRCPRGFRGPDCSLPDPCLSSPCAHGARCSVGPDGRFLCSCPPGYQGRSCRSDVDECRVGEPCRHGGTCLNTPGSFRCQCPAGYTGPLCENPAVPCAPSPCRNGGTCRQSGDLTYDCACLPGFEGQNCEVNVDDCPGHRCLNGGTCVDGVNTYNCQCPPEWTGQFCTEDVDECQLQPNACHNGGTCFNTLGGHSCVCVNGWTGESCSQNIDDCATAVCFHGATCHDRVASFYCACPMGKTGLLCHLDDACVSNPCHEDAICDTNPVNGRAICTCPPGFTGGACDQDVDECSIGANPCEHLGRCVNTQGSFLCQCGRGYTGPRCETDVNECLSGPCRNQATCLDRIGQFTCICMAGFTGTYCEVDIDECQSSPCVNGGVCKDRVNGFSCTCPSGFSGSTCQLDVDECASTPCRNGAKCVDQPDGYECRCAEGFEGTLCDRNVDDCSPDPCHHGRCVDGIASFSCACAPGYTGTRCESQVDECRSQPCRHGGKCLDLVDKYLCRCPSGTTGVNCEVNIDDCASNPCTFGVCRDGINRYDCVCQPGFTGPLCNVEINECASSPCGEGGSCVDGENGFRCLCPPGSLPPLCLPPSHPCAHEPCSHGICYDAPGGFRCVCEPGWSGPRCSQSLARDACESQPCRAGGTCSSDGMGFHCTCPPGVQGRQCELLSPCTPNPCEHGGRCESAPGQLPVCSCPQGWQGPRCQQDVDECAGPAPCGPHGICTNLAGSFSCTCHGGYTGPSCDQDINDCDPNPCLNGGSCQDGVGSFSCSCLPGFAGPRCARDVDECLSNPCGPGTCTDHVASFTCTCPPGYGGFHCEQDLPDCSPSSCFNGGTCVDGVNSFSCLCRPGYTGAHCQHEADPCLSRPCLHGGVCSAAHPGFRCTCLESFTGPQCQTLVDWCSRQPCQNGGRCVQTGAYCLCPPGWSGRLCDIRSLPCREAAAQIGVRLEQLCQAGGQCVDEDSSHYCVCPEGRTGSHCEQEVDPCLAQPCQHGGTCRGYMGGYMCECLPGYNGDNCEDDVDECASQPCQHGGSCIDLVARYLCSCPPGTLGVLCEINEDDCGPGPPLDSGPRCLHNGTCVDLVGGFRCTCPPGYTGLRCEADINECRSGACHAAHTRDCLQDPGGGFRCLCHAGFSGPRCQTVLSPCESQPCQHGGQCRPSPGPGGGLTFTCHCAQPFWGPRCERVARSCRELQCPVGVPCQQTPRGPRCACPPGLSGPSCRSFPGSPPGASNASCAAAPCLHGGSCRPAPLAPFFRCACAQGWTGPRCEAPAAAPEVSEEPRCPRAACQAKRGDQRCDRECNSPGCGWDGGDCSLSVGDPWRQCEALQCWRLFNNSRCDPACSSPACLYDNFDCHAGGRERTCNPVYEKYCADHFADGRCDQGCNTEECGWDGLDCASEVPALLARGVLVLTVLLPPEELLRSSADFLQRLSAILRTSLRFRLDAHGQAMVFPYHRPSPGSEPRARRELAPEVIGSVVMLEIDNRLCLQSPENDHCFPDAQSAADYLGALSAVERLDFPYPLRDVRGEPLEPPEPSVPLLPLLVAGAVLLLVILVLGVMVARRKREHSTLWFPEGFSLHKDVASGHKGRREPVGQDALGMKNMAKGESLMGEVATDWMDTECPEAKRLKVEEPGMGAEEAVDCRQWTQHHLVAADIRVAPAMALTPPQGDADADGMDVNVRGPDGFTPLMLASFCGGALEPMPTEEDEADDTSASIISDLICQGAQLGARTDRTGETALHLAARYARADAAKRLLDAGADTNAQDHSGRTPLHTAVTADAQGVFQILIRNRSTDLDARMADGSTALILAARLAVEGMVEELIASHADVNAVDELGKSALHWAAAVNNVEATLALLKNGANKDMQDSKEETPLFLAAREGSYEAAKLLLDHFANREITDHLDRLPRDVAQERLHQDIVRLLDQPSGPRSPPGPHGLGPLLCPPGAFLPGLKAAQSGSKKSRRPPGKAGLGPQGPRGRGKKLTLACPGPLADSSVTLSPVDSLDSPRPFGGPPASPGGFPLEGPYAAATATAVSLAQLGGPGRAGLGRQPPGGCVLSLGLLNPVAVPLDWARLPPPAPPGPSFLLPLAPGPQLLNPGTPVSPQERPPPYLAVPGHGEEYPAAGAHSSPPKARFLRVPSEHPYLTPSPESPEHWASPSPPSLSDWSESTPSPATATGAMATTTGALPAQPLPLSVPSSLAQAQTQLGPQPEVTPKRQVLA
Chain of Torsin-1A-interacting protein 2 (Homo sapiens) (Q8NFQ8 whole entry, looked up): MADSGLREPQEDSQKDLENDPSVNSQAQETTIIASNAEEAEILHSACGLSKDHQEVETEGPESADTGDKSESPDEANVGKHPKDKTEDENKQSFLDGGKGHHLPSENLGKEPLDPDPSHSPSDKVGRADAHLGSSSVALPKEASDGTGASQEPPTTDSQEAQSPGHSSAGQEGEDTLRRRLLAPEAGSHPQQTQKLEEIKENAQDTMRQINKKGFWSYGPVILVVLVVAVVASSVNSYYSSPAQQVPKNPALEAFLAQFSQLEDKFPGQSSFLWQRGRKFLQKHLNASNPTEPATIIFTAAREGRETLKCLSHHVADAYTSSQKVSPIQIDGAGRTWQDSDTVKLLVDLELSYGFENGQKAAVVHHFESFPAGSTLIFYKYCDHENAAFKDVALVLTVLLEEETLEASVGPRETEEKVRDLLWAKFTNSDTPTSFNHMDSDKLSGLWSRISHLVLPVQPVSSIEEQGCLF
Chain of Pro-neuregulin-1, membrane-bound isoform (Homo sapiens) (Q02297 whole entry, looked up, the tested form may be a part, canonical isoform): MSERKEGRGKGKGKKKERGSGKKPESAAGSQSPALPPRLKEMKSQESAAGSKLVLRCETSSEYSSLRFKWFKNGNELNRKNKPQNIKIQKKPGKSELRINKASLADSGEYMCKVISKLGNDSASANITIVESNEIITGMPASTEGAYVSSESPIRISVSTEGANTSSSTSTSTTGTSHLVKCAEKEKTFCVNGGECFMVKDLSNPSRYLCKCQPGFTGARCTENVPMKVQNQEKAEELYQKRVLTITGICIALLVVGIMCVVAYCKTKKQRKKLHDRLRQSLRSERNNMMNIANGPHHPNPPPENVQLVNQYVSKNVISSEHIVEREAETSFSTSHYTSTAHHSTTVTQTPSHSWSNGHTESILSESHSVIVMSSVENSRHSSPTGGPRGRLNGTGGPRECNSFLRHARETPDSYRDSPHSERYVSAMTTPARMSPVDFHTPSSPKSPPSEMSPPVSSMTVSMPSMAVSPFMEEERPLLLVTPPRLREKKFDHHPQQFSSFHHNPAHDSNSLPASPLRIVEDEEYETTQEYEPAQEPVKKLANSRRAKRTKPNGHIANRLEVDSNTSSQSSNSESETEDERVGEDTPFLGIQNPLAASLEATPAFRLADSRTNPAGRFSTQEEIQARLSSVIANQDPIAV

Row | Compound | composite z-score [1] | composite z-score [2] | composite z-score [3] | composite z-score [4] | composite z-score [5] | composite z-score [6] | composite z-score [7] | z-score [8] | composite z-score [9] | composite z-score [10] | composite z-score [11] | z-score [12] | z-score [13] | z-score [14] | composite z-score [15] | z-score [16] | composite z-score [17] | composite z-score [18] | composite z-score [19] | composite z-score [20]
1 | COC(=O)[C@@]1(Cc2ccc(OC)cc2)[C@H]2c3cc(C(=O)N(C)C)[nH]c3C[C@H]2CN1C(=O)c1ccccc1 | -0.231 | -0.884 | 0.0992 | 0.304 | 0.793 | 0.882 | 0.977 | 1.04 (inactive) | 0.019 | -0.0905 | -0.614 | 0.0372 (inactive) | 1.15 (inactive) | 0.0745 (inactive) | 0.982 | 0.0515 (inactive) | 0.096 | -0.337 | 0.201 | -0.0594
2 | [N-]=[N+]=Nc1ccccc1[C@H]1OC(c2ccc(OCCCO)cc2)=N[C@@]1(Cc1ccccc1)C(=O)NCC(O)CO (stereo not given in full) | 0.277 | 0.0899 | 0.0528 | 0.231 | 1.36 | 1.19 | 1.12 | 2.22 (inactive) | 1.03 | -0.0541 | 1.02 | -0.858 (inactive) | -1.13 (inactive) | 0.617 (inactive) | 3.52 | 0.824 (inactive) | 0.109 | 0.0821 | 0.206 | -0.0226
3 | [N-]=[N+]=Nc1ccccc1[C@@H]1OC(c2ccc(OCCCO)cc2)=N[C@]1(CCS(=O)(=O)c1ccccc1)C(=O)NCC(O)CO (stereo not given in full) | 0.158 | 0.372 | -0.0125 | 0.0835 | 0.209 | 1.05 | 1.21 | -0.463 (inactive) | 0.283 | 0.0401 | 0.856 | 0.678 (inactive) | 0.636 (inactive) | 0.347 (inactive) | 3.1 | 0.679 (inactive) | -0.116 | 0.351 | 0.0354 | -0.147
4 | COC(=O)[C@@]1(Cc2ccccc2)[C@H]2c3cc(C(=O)N(C)C)n(CCO)c3C[C@H]2CN1C(=O)c1ccccc1 | 0.348 | 0.0312 | 0.152 | 1.14 | 1.39 | 1.93 | 1.17 | 1.27 (inactive) | 0.647 | -0.418 | 0.805 | 0.136 (inactive) | 0.612 (inactive) | 0.26 (inactive) | 4.04 | -0.508 (inactive) | 0.381 | -0.779 | 1.02 | 0.418
5 | CCCN1C(=O)[C@@]2(c3ccc([N+](=O)[O-])cc3)CC(=O)N(CC34CC5CC(CC(C5)C3)C4)[C@@H]2c2ccc(CO)cc21 | 0.402 | -0.519 | -0.165 | -0.046 | -0.421 | 0.0413 | -0.58 | 0.244 (inactive) | -0.103 | -0.213 | -0.247 | -0.962 (inactive) | -0.365 (inactive) | -1.93 (inactive) | 0.162 | -0.19 (inactive) | -0.0099 | 0.047 | -0.184 | 0.142
